Each structure is given as a SMILES string. Calls of active or inactive are those of the source. Rule for the calls: active = hit-call score of the fitted dose curve at least 0.9, where 1 is the maximum; inactive = score below 0.9.

Among the data in PubChem BioAssay (EPA / NIEHS) are outcome values, retold here.

The nature of one assay: CCTE_Harrill_HTTr_Viability_MCF7: CCTE's 6-hour Cell Viability Assessment for the High-Throughput Transcriptomics (HTTr) Platform, in MCF-7 cells cultured in DMEM + 10% fetal bovine serum, Harrill Lab (AID 2284010). A digest of the protocol: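 MCF-7 cells in DMEM + 10% FBS, 384-well, exposed 6 h to an eight-point dilution series. Membrane integrity scored by high-content imaging of propidium iodide exclusion; bidirectional fit versus DMSO.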
`c1ccc2[nH]cnc2c1`: the outcome was inactive.

In the case of `CS(=O)(=O)OCCCCOS(C)(=O)=O`, the outcome was inactive.

`CCC(C)=O`: the result was inactive.

As for `CCCC(=O)OCCc1ccccc1`, the outcome was inactive.

As for `CCOC(=O)c1ccc(N)cc1`, the outcome was inactive.

Take `Nc1ccn([C@H]2CS[C@@H](CO)O2)c(=O)n1`: the result was inactive.

As to `CCCCC1(COC(=O)CCC(=O)O)C(=O)N(c2ccccc2)N(c2ccccc2)C1=O`, the outcome was inactive.

Consider `CN(c1nccc(=O)[nH]1)C1CCN(c2nc3ccccc3n2Cc2ccc(F)cc2)CC1`, for which the result was inactive.

With `COC(=O)c1ccc(C)cc1C1=NC(C)(C(C)C)C(=O)N1` (stereo unspecified) (tested in a mixture with another compound), the outcome was inactive.

`[O-]n1ccccc1=S.[O-]n1ccccc1=S.[Zn+2]`: the outcome was inactive.

In the case of `Cc1ccc(N)c(S(=O)(=O)O)c1`, the result was inactive.

On to `CCCCCCOC(=O)CCC`, for which the outcome was inactive.

With `CC(=O)CC(=O)Nc1ccccc1`, the outcome was inactive.

For `CC(C)(C)CC(C)(C)c1ccc(OCCOCC[N+](C)(C)Cc2ccccc2)cc1`, the result was inactive.

As to `C=CCOC(=O)CCCCCC`, the outcome was inactive.

Turning to `CC1=CC[C@@]23C[C@@H]1C(C)(C)[C@@H]2CC[C@H]3C`, the outcome was inactive.

Take `CC1(C)O[C@@H]2C[C@H]3[C@@H]4CCC5=CC(=O)C=C[C@]5(C)[C@@]4(F)[C@@H](O)C[C@]3(C)[C@]2(C(=O)CO)O1`: the result was inactive.

Regarding `COC(=O)Nc1ccc(Cl)c(Cl)c1`, the outcome was inactive.

As to `CCc1ccc(O)cc1`, the result was inactive.

Take `C1=CC2C3C=CC(C3)C2C1` (stereo unspecified): the outcome was inactive.

For `CC(C)c1ccccc1O`, the outcome was inactive.

In the case of `O=C(O)CCCCCCCCC(=O)O`, the outcome was inactive.

For the compound `CC(C)(CO)[C@@H](O)C(=O)NCCC(=O)O`, the result was inactive.

On to `CS(C)=O`, for which the result was inactive.

As to `CCCN(CCC)S(=O)(=O)c1ccc(C(=O)O)cc1`, the result was inactive.

For `CC1(C)C2=CCCC(C)(C)[C@]23CC[C@H]1C3`, the result was inactive.

For `OCC#CCO`, the outcome was inactive.

For the compound `Brc1ccc(Br)c(Br)c1`, the outcome was inactive.

With `O=C(O)CCCCCCCCCCCC(=O)O`, the outcome was inactive.

As for `Cc1ccc(S(N)(=O)=O)cc1`, the outcome was inactive.

Regarding `COCCOCCOCCO`, the outcome was inactive.

Consider `CC(C)C[C@H](NC(=O)OCC1c2ccccc2-c2ccccc21)C(=O)O`, for which the outcome was inactive.

In the case of `CCCC1O[C@@H]2C[C@H]3[C@@H]4CCC5=CC(=O)C=C[C@]5(C)[C@H]4[C@@H](O)C[C@]3(C)[C@]2(C(=O)CO)O1` (stereo partly specified), the outcome was inactive.

As for `Cc1[nH]c(=O)c(C#N)cc1-c1ccncc1`, the outcome was inactive.

On to `CC(=O)O[C@@H]1CC2CCC1(C)C2(C)C` (stereo partly specified), for which the outcome was inactive.

As to `Cc1ccc(-c2ccccc2)cc1`, the result was inactive.

With `Nc1ccccc1[N+](=O)[O-]`, the result was inactive.

Turning to `CCC1(c2ccccc2)C(=O)NCNC1=O`, the result was inactive.

As to `CCCSc1ccc2nc(NC(=O)OC)[nH]c2c1`, the outcome was inactive.

A short description of the next assay: CCTE_Harrill_HTTr_Apoptosis_MCF7: CCTE's 6-hour Apoptosis Assessment for the High-Throughput Transcriptomics (HTTr) Platform, in MCF-7 cells cultured in DMEM + 10% fetal bovine serum, Harrill Lab (AID 2284011). A digest of the protocol:
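Read-out: CellEvent Caspase 3/7 Green signal by high content imaging, gain-of-signal indicating apoptosis. MCF-7 cells, DMEM + 10% FBS, eight-point dilution series, 6 h exposure. Curves fitted bidirectionally relative to DMSO negative control.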
For `Nc1ccn([C@H]2CS[C@@H](CO)O2)c(=O)n1`, the result was inactive.

Regarding `[O-]n1ccccc1=S.[O-]n1ccccc1=S.[Zn+2]`, the result was inactive.

`CC(C)(C)CC(C)(C)c1ccc(OCCOCC[N+](C)(C)Cc2ccccc2)cc1`: the result was inactive.

On to `CC1=CC[C@@]23C[C@@H]1C(C)(C)[C@@H]2CC[C@H]3C`, for which the outcome was inactive.

With `O=C(O)CCCCCCCCC(=O)O`, the outcome was inactive.

With `CS(C)=O`, the result was inactive.

As for `OCC#CCO`, the result was inactive.

With `COCCOCCOCCO`, the result was inactive.

On to `CC(C)C[C@H](NC(=O)OCC1c2ccccc2-c2ccccc21)C(=O)O`, for which the result was inactive.

As to `CC(=O)O[C@@H]1CC2CCC1(C)C2(C)C` (stereo partly specified), the result was inactive.

With `Cc1ccc(-c2ccccc2)cc1`, the outcome was inactive.

As to `CCC1(c2ccccc2)C(=O)NCNC1=O`, the result was inactive.
